# Test results published in the supplement of paper PMC8728848.
# The sample as a whole holds a higher share of the strongest signals than the screen did.
# B1: LysMD3 (Homo sapiens), Q7Z3D4 (protein)
# chain: MAGRHQNRSFPLPGVQSSGQVHAFGNCSDSDILEEDAEVYELRSRGKEKVRRSTSRDRLDDIIVLTKDIQEGDTLNAIALQYCCTVADIKRVNNLISDQDFFALRSIKIPVKKFSSLTETLCPPKGRQTSRHSSVQYSSEQQEILPANDSLAYSDSAGSFLKEVDRDIEQIVKCTDNKRENLNEVVSALTAQQMRFEPDNKNTQRKDPYYGADWGIG
# Tests used:
# Test in all cases: glycan array binding signal (z-score within array); higher = stronger binding
# Conditions in all cases: glycan notation: IUPAC condensed, linker removed
# [1] = molecular target: Fuc(a1-2)Gal(b1-3)GalNAc(b1-3)Gal(a1-4)Gal(b1-4)Glc
# In short: (§1)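 The Consortium for Functional Glycomics database supplied 3228 glycan arrays, of which those lacking an available protein sequence were dropped. The binding signal, a within-array Z-score, was averaged across arrays of the same protein sequence and across linkers. Negative scores can be read as non-binding.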
# [2] = molecular target: Fuc(a1-2)Gal(b1-3)GlcNAc(b1-3)GalNAc
# In short: as §1
# [3] = molecular target: Fuc(a1-2)Gal(b1-3)[Fuc(a1-4)]GlcNAc(b1-2)Man(a1-3)[Fuc(a1-2)Gal(b1-3)[Fuc(a1-4)]GlcNAc(b1-2)Man(a1-6)]Man(b1-4)GlcNAc(b1-4)[Fuc(a1-6)]GlcNAc(b1-4)[Fuc(a1-6)]GlcNAc
# In short: as §1
# [4] = molecular target: Fuc(a1-2)Gal(b1-4)[Fuc(a1-3)]GlcNAc(b1-2)Man(a1-3)[Fuc(a1-2)Gal(b1-4)[Fuc(a1-3)]GlcNAc(b1-2)Man(a1-6)]Man(b1-4)GlcNAc(b1-4)[Fuc(a1-6)]GlcNAc
# In short: as §1
# [5] = molecular target: Fuc(a1-2)[Gal(a1-4)]Gal(b1-4)GlcNAc
# In short: as §1
# [6] = molecular target: Fuc(a1-3)[Gal3S(b1-4)]GlcNAc
# In short: as §1
# [7] = molecular target: Fuc(a1-4)GlcNAc
# In short: as §1
# [8] = molecular target: Gal(a1-3)Gal(b1-4)[Fuc(a1-3)]GlcNAc
# In short: as §1
# [9] = molecular target: Gal(a1-4)GlcNAc
# In short: as §1
# [10] = molecular target: Gal(b1-3)Gal
# In short: as §1
# [11] = molecular target: Gal(b1-3)GlcNAc(b1-2)Man
# In short: as §1
# [12] = molecular target: Gal(b1-3)GlcNAc(b1-3)Gal(b1-4)[Fuc(a1-3)]GlcNAc
# In short: as §1
# [13] = molecular target: Gal(b1-3)GlcNAc(b1-3)Gal(b1-4)[Fuc(a1-3)]GlcNAc(b1-6)[Gal(b1-3)GlcNAc(b1-3)]Gal(b1-4)Glc
# In short: as §1
# [14] = molecular target: Gal(b1-4)Glc
# In short: as §1
# [15] = molecular target: Gal(b1-4)GlcNAc(b1-3)Gal(b1-4)GlcNAc(b1-3)GalNAc
# In short: as §1
# [16] = molecular target: Gal(b1-4)GlcNAc(b1-3)GalNAc
# In short: as §1
# [17] = molecular target: Gal3S(b1-4)GlcNAc
# In short: as §1
# [18] = molecular target: Gal3S(b1-4)[Fuc(a1-3)]GlcNAc
# In short: as §1
# [19] = molecular target: GalNAc(a1-3)Gal
# In short: as §1
# [20] = molecular target: GalNAc(b1-3)GalNAc
# In short: as §1
# [21] = molecular target: GalNAc(b1-3)GlcNAc
# In short: as §1
# [22] = molecular target: GalNAc3S(b1-4)[Fuc(a1-3)]GlcNAc
# In short: as §1
# [23] = molecular target: GlcNAc(a1-4)Gal(b1-3)GlcNAc
# In short: as §1
# [24] = molecular target: GlcNAc(b1-3)Gal(b1-3)GalNAc
# In short: as §1
# [25] = molecular target: GlcNAc(b1-3)Gal(b1-4)Glc
# In short: as §1
# [26] = molecular target: GlcNAc(b1-3)Gal(b1-4)GlcNAc(b1-2)Man(a1-3)[GlcNAc(b1-3)Gal(b1-4)GlcNAc(b1-2)Man(a1-6)]Man(b1-4)GlcNAc(b1-4)[Fuc(a1-6)]GlcNAc
# In short: as §1
# [27] = molecular target: GlcNAc(b1-3)Gal(b1-4)GlcNAc(b1-3)Gal(b1-4)GlcNAc(b1-2)Man(a1-3)[GlcNAc(b1-3)Gal(b1-4)GlcNAc(b1-3)Gal(b1-4)GlcNAc(b1-2)Man(a1-6)]Man(b1-4)GlcNAc(b1-4)[Fuc(a1-6)]GlcNAc
# In short: as §1
# [28] = molecular target: GlcNAc(b1-3)Gal(b1-4)GlcNAc(b1-3)Gal(b1-4)GlcNAc(b1-2)[GlcNAc(b1-3)Gal(b1-4)GlcNAc(b1-3)Gal(b1-4)GlcNAc(b1-6)]Man(a1-6)[GlcNAc(b1-3)Gal(b1-4)GlcNAc(b1-3)Gal(b1-4)GlcNAc(b1-2)Man(a1-3)]Man(b1-4)GlcNAc(b1-4)[Fuc(a1-6)]GlcNAc
# In short: as §1
# [29] = molecular target: GlcNAc(b1-3)Gal(b1-4)GlcNAc(b1-3)Gal(b1-4)GlcNAc(b1-3)Gal(b1-4)GlcNAc(b1-2)Man(a1-3)[GlcNAc(b1-3)Gal(b1-4)GlcNAc(b1-3)Gal(b1-4)GlcNAc(b1-3)Gal(b1-4)GlcNAc(b1-2)Man(a1-6)]Man(b1-4)GlcNAc(b1-4)[Fuc(a1-6)]GlcNAc
# In short: as §1
# [30] = molecular target: GlcNAc(b1-3)Gal(b1-4)GlcNAc(b1-3)Gal(b1-4)GlcNAc(b1-3)Gal(b1-4)GlcNAc(b1-2)[GlcNAc(b1-3)Gal(b1-4)GlcNAc(b1-3)Gal(b1-4)GlcNAc(b1-3)Gal(b1-4)GlcNAc(b1-6)]Man(a1-6)[GlcNAc(b1-3)Gal(b1-4)GlcNAc(b1-3)Gal(b1-4)GlcNAc(b1-3)Gal(b1-4)GlcNAc(b1-2)Man(a1-3)]Man(b1-4)GlcNAc(b1-4)[Fuc(a1-6)]GlcNAc
# In short: as §1
# [31] = molecular target: GlcNAc(b1-3)GalNAc
# In short: as §1
# [32] = molecular target: GlcNAc(b1-4)[GlcNAc(b1-6)]GalNAc
# In short: as §1
# [33] = molecular target: GlcNAc(b1-6)GalNAc
# In short: as §1
# [34] = molecular target: Man(a1-2)Man(a1-3)[Man(a1-2)Man(a1-6)]Man(a1-6)[Man(a1-2)Man(a1-2)Man(a1-3)]Man
# In short: as §1
# [35] = molecular target: Man(a1-2)Man(a1-6)[Man(a1-3)]Man(a1-6)[Man(a1-2)Man(a1-2)Man(a1-3)]Man(b1-4)GlcNAc(b1-4)GlcNAc
# In short: as §1
# [36] = molecular target: Man(a1-3)[Man(a1-6)]Man(a1-6)[Man(a1-3)]Man(b1-4)GlcNAc(b1-4)GlcNAc
# In short: as §1
# [37] = molecular target: Man(a1-3)[Man(a1-6)]Man(b1-4)GlcNAc(b1-4)GlcNAc
# In short: as §1
# [38] = molecular target: Neu5Ac(a2-3)Gal(b1-3)GlcNAc
# In short: as §1
# [39] = molecular target: Neu5Ac(a2-3)Gal(b1-3)GlcNAc(b1-2)[Neu5Ac(a2-3)Gal(b1-3)GlcNAc(b1-4)]Man(a1-6)[Neu5Ac(a2-3)Gal(b1-3)GlcNAc(b1-2)Man(a1-3)]Man(b1-4)GlcNAc(b1-4)GlcNAc
# In short: as §1
# [40] = molecular target: Neu5Ac(a2-3)Gal(b1-4)GlcNAc(b1-2)Man
# In short: as §1
# [41] = molecular target: Neu5Ac(a2-3)Gal(b1-4)GlcNAc(b1-2)Man(a1-3)[Neu5Ac(a2-6)Gal(b1-4)GlcNAc(b1-2)Man(a1-6)]Man(b1-4)GlcNAc(b1-4)GlcNAc
# In short: as §1
# [42] = molecular target: Neu5Ac(a2-3)Gal(b1-4)GlcNAc(b1-3)Gal(b1-4)GlcNAc(b1-6)[Gal(b1-3)]GalNAc
# In short: as §1
# [43] = molecular target: Neu5Ac(a2-3)Gal(b1-4)GlcNAc(b1-6)[Neu5Ac(a2-3)Gal(b1-3)]GalNAc
# In short: as §1
# [44] = molecular target: Neu5Ac(a2-3)Gal6S(b1-4)[Fuc(a1-3)]GlcNAc
# In short: as §1
# [45] = molecular target: Neu5Ac(a2-6)Gal(b1-4)GlcNAc
# In short: as §1
# [46] = molecular target: Neu5Ac(a2-6)Gal(b1-4)GlcNAc(b1-2)Man(a1-3)[Man(a1-6)]Man(b1-4)GlcNAc(b1-4)GlcNAc
# In short: as §1
# [47] = molecular target: Neu5Ac(a2-6)Gal(b1-4)GlcNAc(b1-2)Man(a1-3)[Neu5Ac(a2-3)Gal(b1-4)GlcNAc(b1-2)Man(a1-6)]Man(b1-4)GlcNAc(b1-4)GlcNAc
# In short: as §1
# [48] = molecular target: Neu5Ac(a2-8)Neu5Ac(a2-3)Gal(b1-3)GalNAc(b1-4)[Neu5Ac(a2-8)Neu5Ac(a2-3)]Gal(b1-4)Glc
# In short: as §1
# [49] = molecular target: Neu5Gc(a2-3)Gal(b1-3)[Fuc(a1-4)]GlcNAc
# In short: as §1
# [50] = molecular target: Neu5Gc(a2-3)Gal(b1-4)GlcNAc
# In short: as §1
# [51] = molecular target: Neu5Gc(a2-3)Gal(b1-4)[Fuc(a1-3)]GlcNAc
# In short: as §1
binder,measurement,setting,value
B1,glycan array binding signal (z-score),[1],0.086
same,glycan array binding signal (z-score),[2],0.587
same,glycan array binding signal (z-score),[3],0.341
same,glycan array binding signal (z-score),[4],1.97
same,glycan array binding signal (z-score),[5],2.84
same,glycan array binding signal (z-score),[6],-0.081
same,glycan array binding signal (z-score),[7],0.681
same,glycan array binding signal (z-score),[8],0.873
same,glycan array binding signal (z-score),[9],0.113
same,glycan array binding signal (z-score),[10],0.706
same,glycan array binding signal (z-score),[11],1.23
same,glycan array binding signal (z-score),[12],2.15
same,glycan array binding signal (z-score),[13],-0.547
same,glycan array binding signal (z-score),[14],-0.555
same,glycan array binding signal (z-score),[15],-0.073
same,glycan array binding signal (z-score),[16],0.375
same,glycan array binding signal (z-score),[17],-0.699
same,glycan array binding signal (z-score),[18],0.294
same,glycan array binding signal (z-score),[19],0.335
same,glycan array binding signal (z-score),[20],1.67
same,glycan array binding signal (z-score),[21],1.85
same,glycan array binding signal (z-score),[22],-0.424
same,glycan array binding signal (z-score),[23],0.45
same,glycan array binding signal (z-score),[24],1.5
same,glycan array binding signal (z-score),[25],0.983
same,glycan array binding signal (z-score),[26],1.83
same,glycan array binding signal (z-score),[27],1.8
same,glycan array binding signal (z-score),[28],1.87
same,glycan array binding signal (z-score),[29],1.68
same,glycan array binding signal (z-score),[30],2.41
same,glycan array binding signal (z-score),[31],-0.639
same,glycan array binding signal (z-score),[32],0.46
same,glycan array binding signal (z-score),[33],0.427
same,glycan array binding signal (z-score),[34],0.422
same,glycan array binding signal (z-score),[35],-0.445
same,glycan array binding signal (z-score),[36],-0.113
same,glycan array binding signal (z-score),[37],-0.343
same,glycan array binding signal (z-score),[38],-0.413
same,glycan array binding signal (z-score),[39],-0.094
same,glycan array binding signal (z-score),[40],-0.604
same,glycan array binding signal (z-score),[41],0.582
same,glycan array binding signal (z-score),[42],-0.924
same,glycan array binding signal (z-score),[43],-0.226
same,glycan array binding signal (z-score),[44],-0.291
same,glycan array binding signal (z-score),[45],-0.353
same,glycan array binding signal (z-score),[46],-1.15
same,glycan array binding signal (z-score),[47],-0.438
same,glycan array binding signal (z-score),[48],1.66
same,glycan array binding signal (z-score),[49],-0.44
same,glycan array binding signal (z-score),[50],-0.032
same,glycan array binding signal (z-score),[51],-0.174
